Measured values published in PubChem BioAssay AID652015 (National Center for Advancing Translational Sciences (NCATS), 2013).
Records with an inconclusive call do not appear. Calls of active or inactive are those of the source. The call rests on the fitted dose curve; in most records, active means well fitted inhibition curve with a large enough effect; inconclusive means small, poorly fitted or top-dose-only effect; inactive means no such curve, though single readings can be large or run the other way.

target: Coelenterazine h 2-monooxygenase (Renilla reniformis) (UniProt P27652); assay: qHTS Assay for Inhibitors of Sea Pansy Luciferase from the GSK Published Protein Kinase Inhibitor Set; conditions: purified Renilla luciferase, luminescence; series mostly up to 57.5 µM
How it was run: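 Purified R. reniformis luciferase (1 nM final) with 5 uM coelenterazine h in 50 mM Tris acetate pH 7.5, 100 uM NaCl, 0.01% Tween-20, 0.05% BSA. A titration, about 60 uM to 300 pM; luminescence read after about 2 min.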

Chain of Coelenterazine h 2-monooxygenase (Renilla reniformis) (P27652 whole entry, looked up): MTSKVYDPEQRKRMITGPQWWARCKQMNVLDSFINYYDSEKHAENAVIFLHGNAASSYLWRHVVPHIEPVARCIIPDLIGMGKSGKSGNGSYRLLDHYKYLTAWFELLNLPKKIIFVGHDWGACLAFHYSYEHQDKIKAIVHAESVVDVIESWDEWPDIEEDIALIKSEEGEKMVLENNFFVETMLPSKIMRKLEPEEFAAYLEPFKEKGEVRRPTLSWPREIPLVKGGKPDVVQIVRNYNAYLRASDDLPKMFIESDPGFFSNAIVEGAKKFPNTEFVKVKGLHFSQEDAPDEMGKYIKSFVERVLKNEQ

Potency, inactive:
COc1c(C(N)=O)cc(-c2ccc(Cl)cc2)cc1-c1ccc(S(N)(=O)=O)cc1, N#Cc1c(NC(=O)c2ccc(F)cc2)sc2c1CCCC2, Cc1nc(-c2ccccc2)n2nc(NCCCN3CCOCC3)ncc12, CN(C)C(=O)OC1CNC(C#Cc2cc3ncnc(Nc4ccc(OCc5cccc(F)c5)c(Cl)c4)c3s2)C1 (centres undefined), CC1=C(C(=O)Nc2ccc3n[nH]c(C)c3c2)C(c2ccc(C(F)(F)F)cc2)CC(=O)N1 (centres undefined), CCc1cccc(CC)c1C=Cc1cncc(C(=O)NC)c1, CN1CCC(n2cnc(-c3ccc(F)cc3)c2-c2ccnc(Nc3ccccc3)n2)CC1, COc1cc(C)c(N(C)C(=O)CN(C)C)cc1Nc1nc(Nc2cccc(F)c2C(N)=O)c2cc[nH]c2n1, COc1ccc(-c2nn3ncccc3c2-c2ccnc(Nc3ccc4c(c3)OCCO4)n2)cc1, CS(=O)(=O)CCNCc1coc(-c2ccc3ncnc(Nc4ccc(OCc5ccccc5)cc4)c3c2)c1, O=S1CCN(Cc2ccc(-c3ccc4ncnc(Nc5ccc(OCc6ccccc6)c(Cl)c5)c4c3)o2)CC1, NC(=O)c1ccc2c(-c3ccnc(NCCCO)n3)c(-c3ccc(F)cc3)nn2c1, CC(C)COC(=O)c1ccc2[nH]c(O)c(C=Nc3ccc(S(N)(=O)=O)cc3)c2c1, COC(=O)c1cncc(C=Cc2c(C)cc(O)cc2C)c1, NS(=O)(=O)c1cccc(N=Cc2c(O)[nH]c3ccccc23)c1, Fc1cccc(COc2ccc(Nc3ncnc4sc(-c5cccs5)cc34)cc2Cl)c1, CS(=O)(=O)CCNCc1ccc(-c2ccc3ncnc(Nc4ccc(OCc5ccccc5)c(C(F)(F)F)c4)c3c2)o1, N#Cc1c(NC(=O)c2ccccc2F)sc2c1CCCC2, O=C(Nc1n[nH]c2nc(-c3ccco3)ccc12)C1CC1, Fc1ccc(-c2ncn(C3CCNCC3)c2-c2ccnc(Oc3ccc4c(c3)OCO4)n2)cc1, COc1cc2c(cc1Nc1nc(Nc3ccsc3C(N)=O)c3cc[nH]c3n1)N(C(=O)CN(C)C)CCC2(C)C, Nc1nccc(-c2c(-c3ccc(F)cc3)ncn2C2CCC(O)CC2)n1 (centres undefined), Cc1cc(-c2ccco2)cc(C)c1C=Cc1cncc(-c2nn[nH]n2)c1, CC(=Nc1ccc(S(N)(=O)=O)cc1)c1c(O)[nH]c2ccccc12, COc1cc2ncn(-c3cc(OCc4ccccc4C(F)(F)F)c(C(N)=O)s3)c2cc1OC, Cc1ccc2[nH]c(O)c(N=Nc3ccc(S(N)(=O)=O)cc3)c2c1, COc1cccc(-n2nc(C)c3c(NN=C(C)c4ccncc4)ncnc32)c1, O=C1N=c2ccc(N=Cc3c(O)[nH]c4ccccc34)cc2=N1, Nc1nc(-c2ccccn2)c(-c2ccc3ncccc3n2)s1, COc1cc2ncn(-c3cc(OCc4ccccc4Cl)c(C(N)=O)s3)c2cc1OC, COc1cccc(-n2ncc3c(NN=Cc4ccc(F)cc4)ncnc32)c1, CCn1c(-c2nonc2N)nc2c(N3CCCC3)nccc21, CCOc1ccc2c(-c3ccnc(Nc4cccc(C(F)(F)F)c4)n3)cnn2n1, CCn1c(-c2nonc2N)nc2cnc(Oc3cccc(NC(=O)c4ccc(OCCN5CCOCC5)cc4)c3)cc21, COc1ccc(-c2nn3ncccc3c2-c2ccnc(Nc3ccc(F)c(F)c3)n2)cc1, COc1ccc2ncn(-c3cc(OC(C)c4ccccc4Cl)c(C(N)=O)s3)c2c1 (centres undefined), Cc1ccc(O)cc1Nc1ccnc2ccc(S(C)(=O)=O)cc12, COc1cc(Nc2ncc3c(C)nc(-c4cccc(C(F)(F)F)c4)n3n2)cc(OC)c1OC, Fc1ccc(-c2c(-c3ccncc3)nc3n2CCS3)cc1
